This note sets out measurements from PubChem BioAssay.

A number with no mark means an inactive call. The rule behind the calls is not given here.

The target of the assay is Pantothenate synthetase (Mycobacterium tuberculosis (strain ATCC 25618 / H37Rv)) (UniProt P9WIL5). Briefly: Coupled enzyme confirmation of inhibitors against recombinant Mtb PanC (AID 375).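 Note: 0% = full reaction with vehicle and 100% = no enzyme background.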 The note with it: coupled enzyme assay; at 10 µM, hits give high values.
Chain of Pantothenate synthetase (Mycobacterium tuberculosis (strain ATCC 25618 / H37Rv)) (P9WIL5 whole entry, looked up): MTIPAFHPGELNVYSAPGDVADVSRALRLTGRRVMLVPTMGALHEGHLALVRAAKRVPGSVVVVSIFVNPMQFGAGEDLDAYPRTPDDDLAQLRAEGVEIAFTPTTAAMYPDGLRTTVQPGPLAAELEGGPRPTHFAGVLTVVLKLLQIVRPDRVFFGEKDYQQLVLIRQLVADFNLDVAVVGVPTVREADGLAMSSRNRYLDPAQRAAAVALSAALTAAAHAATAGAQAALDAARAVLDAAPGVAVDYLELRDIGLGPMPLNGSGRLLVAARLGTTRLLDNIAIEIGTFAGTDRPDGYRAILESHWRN
One may read the inhibition as the relative decrease from the control value, in per cent. For `CCN1CCN(c2c(Cl)cccc2NC(=O)c2ccc3c(c2)OCCO3)CC1`, the inhibition was 0%.

Take `CN(CC(=O)NCCC1=CCCCC1)S(=O)(=O)c1ccc2c(c1)CCC(=O)N2`: the inhibition was 0%.

Take `O=C(O)c1cccc(COCC(F)(F)C(F)F)c1`: the inhibition was 0%.

For the compound `COc1ccc(N2CCN(C(=O)Cc3ccc(-n4c(=O)[nH]c5ccccc5c4=O)cc3)CC2)cc1`, the inhibition was 6%.

Regarding `CCC(C)(C(=O)NC1CCCCC1)N(Cc1ccco1)C(=O)c1cnccn1` (stereo not given), the inhibition was 3%.

Take `Cn1c(=O)c2c(nc(-n3ccnc3)n2C)n(C)c1=O`: the inhibition was 0%.

With `O=C1c2oc3ccccc3c(=O)c2C(c2cccnc2)N1Cc1ccco1` (stereo not given), the inhibition was 0%.

Regarding `Cc1ccc(N(CC(=O)NCC2CCCO2)S(C)(=O)=O)cc1Cl` (stereo not given), the inhibition is 0%.

For the compound `CCOc1ccc2[nH]c(=O)c(CN(CCOC)C(=O)N3CCOCC3)cc2c1`, the inhibition is 8%.

On to `CCc1[nH]nc2c1C(c1cccc(OC(=O)N3CCOCC3)c1)C(C#N)=C(N)O2` (stereo not given), for which the inhibition is 1%.

As for `CC(=O)OC1c2ccccc2C(=O)N1c1ccccc1C` (stereo not given), the inhibition is 1%.

As to `Cc1ccc(-n2c(Cc3cccn3C)nnc2SCC(=O)NCc2ccc3c(c2)OCO3)cc1`, the inhibition was 0%.

With `COc1cc(Br)cc(CN2CCN(C/C=C/c3ccccc3)CC2)c1O`, the inhibition was 0%.

Turning to `CC1(C)NC(=O)N(CC(O)COc2cccc(F)c2)C1=O` (stereo not given), the inhibition is 0%.

For `CCOC(=O)CN1CC23C=CC(O2)C(C(=O)Nc2ccc(C(C)=O)cc2)C3C1=O` (stereo not given), the inhibition was 6%.

Take `O=C(c1ccc(Cl)s1)N1CCN(c2nc3ccccc3s2)CC1`: the inhibition was 6%.

As to `CCOC(=O)c1cnc(-n2cc(C)cn2)nc1Nc1ccccc1OC`, the inhibition is 0%.

As for `COc1cc(OC)cc(C(=O)NCCN2CCOCC2)c1`, the inhibition was 0%.

As for `Cc1cccc(-c2cc3nc(C)cc(NCCCN(C)C)n3n2)c1`, the inhibition was 0%.

As to `N#Cc1c(N)n(CCOC(=O)c2cccc(Br)c2)c2nc3ccccc3nc12`, the inhibition is 3%.

As to `CCC(C)n1ncn(-c2ccc(N3CCN(c4ccc(OCC5COC(Cn6cncn6)(c6ccc(Cl)cc6Cl)O5)cc4)CC3)cc2)c1=O` (stereo not given), the inhibition was 8%.

Consider `COc1ccccc1N1CCN(C(=O)CN(Cc2ccc(Cl)cc2)S(C)(=O)=O)CC1`, for which the inhibition is 3%.

Consider `CC(C)(C)c1ccc(C(=O)N2CCC(C(=O)NCc3ccncc3)CC2)cc1`, for which the inhibition was 0%.

Turning to `CC(C)C(=O)Nc1ccc(-c2nc3cccnc3o2)cc1`, the inhibition is 2%.

For the compound `COc1nc(OC)nc(N2CCC(NC(=O)C(Cc3ccc(C(C)C)cc3)NC(C)=O)CC2)n1` (stereo not given), the inhibition is 5%.

In the case of `COC(=O)c1cc(-c2c(C)nn(-c3ccccc3)c2C)n[nH]1`, the inhibition is 0%.

As for `Cc1[nH]c(=O)[nH]c(=O)c1S(=O)(=O)N1c2ccc(F)cc2CCC1C` (stereo not given), the inhibition is 0%.

As to `O=C(NC1CCCc2ccccc21)c1ccc(CNc2c(N3CCOCC3)c(=O)c2=O)cc1` (stereo not given), the inhibition was 0%.

As for `CCOC(=O)c1c(N)sn(-c2ccccc2)c1=S`, the inhibition was 5%.

On to `COc1cc(NC(=O)C2C3C=CC(C3)C2C(=O)O)c(OC)cc1Cl` (stereo not given), for which the inhibition is 0%.

On to `CCOCCCNC(=O)C1CCCN(S(=O)(=O)CC)C1` (stereo not given), for which the inhibition was 0%.

For `CN1C(=O)c2oc3ccccc3c(=O)c2C1c1ccccn1` (stereo not given), the inhibition is 0%.

In the case of `CCOC(=O)C1=C(O)C(=O)N(c2ccc(S(N)(=O)=O)cc2)C1c1ccccc1` (stereo not given), the inhibition was 0%.

With `Cn1c(-c2ccccc2)cc(=O)c2ccccc21`, the inhibition was 0%.

In the case of `CCN(CC)CCN1C(=O)C(=O)/C(=C(/O)c2c(C)[nH]c(C(=O)OC)c2C)C1c1ccco1` (stereo not given), the inhibition is 0%.

On to `CC1CCCC(C)N1C(=O)CSc1nnc(-c2cccs2)o1` (stereo not given), for which the inhibition is 1%.

As for `Cn1c(=O)cc(OCCCC(=O)N2CCCCC2)c2ccccc21`, the inhibition was 0%.

Take `CCc1c(C(=O)NCCc2ccc(OC)c(OC)c2)[nH]c(C)c1C(C)=O`: the inhibition was 12%.

In the case of `COC(=O)Oc1c(Br)c(=O)oc2ccccc12`, the inhibition is 0%.

With `C=C(C)COc1ccc(-c2nc(N)ncc2Oc2ccccc2OCC)c(O)c1`, the inhibition was 1%.
